The panel holds about 83,000 compounds, 20% with a hit somewhere; the sample as a whole holds those more often.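 Single-concentration screen, 48 h exposure, 96-well plates. Endpoint: percent growth. Below 10 = active.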 Activity calls are given as the source filed them.
Test system: BT-549 breast
Experiment: NCI-60 one-dose screen, 48 h (100 = growth as untreated, 0 = no growth, -100 = all killed)
Conditions: 10 µM unless noted

| Structure (SMILES) | growth |
| --- | --- |
| O=S(=O)(Oc1ccc(Br)cc1)c1ccc(Cl)cc1 | 99.8% (inactive) |
| COC(=O)N1CC(Oc2ccccn2)C2CC1c1ccccc1O2 (centres undefined) | 99.5% (inactive) |
| COc1ccc(/C(C)=C(\c2ccc(Cl)cc2)c2ccc(OCCN3CCCCC3)cc2)cc1 | 73.1% (inactive) |
| Cc1ccc2nc(-c3ccc(C(=O)NNC(=S)Nc4ccccc4)cc3)[nH]c2c1 | 90.6% (inactive) |
| O=S(=O)(NCCCNc1nccc(-c2c(-c3cccc(F)c3)nc3occn23)n1)c1ccc(F)cc1 | 69.4% (inactive) |
| Cc1nc2sc(C(=O)Nc3cccc(Br)c3C)c(N)c2cc1C(O)c1ccccc1 (centres undefined) | 28.2% (inactive) |
| CC1(C)N=C(N)N=C(N)N1c1ccc(CCCCc2ccccc2)c(Cl)c1 | -16% (active) |
| CCCCNC(=O)c1cc([N+](=O)[O-])cc(C2CCCCC2)c1O | 36.5% (inactive) |
| O=C(CCCCCNC(=O)c1cc(=O)c(O)co1)Nc1ccccc1 | 95.9% (inactive) |
| CCOC(=O)c1c(C)nc2ccccc2c1/C=C/c1ccccc1 | 61.7% (inactive) |
| COc1cccc(-c2cc(-c3cccc(Cl)c3)c(C#N)c(=O)[nH]2)c1 | 53.5% (inactive) |
| CN(CCCNC(=O)CCOCCOCCOCCNC(=O)Cc1ccc2ccc3cccc4ccc1c2c34)CCCNc1cc(-c2ccc3ccccc3c2)nc2ccccc12 | -83.6% (active) |
| Cc1ccc2nc(/C(C#N)=C(/CCCO)NC(Cc3ccccc3)C(=O)OCc3ccccc3)[nH]c(=O)c2c1 (centres undefined) | 94.2% (inactive) |
| NS(=O)(=O)c1ccc(-c2cc(-c3nnc(SCC(=O)Nc4ccc(C(=O)/C=C/c5ccc(Cl)cc5)cc4)n3-c3ccccc3)c3ccccc3n2)cc1 | 97.9% (inactive) |
